Read-out in experiment [1]: Intercellular Adhesion Molecule 1 (ICAM1), ICAM1 (gene 3383)
As to the kind of experiment: BSK_BE3C_ICAM1: BioMAP Diversity Plus: BE3C Assay for Intercellular Adhesion Molecule 1 (ICAM1) Biomarker Activity (AID 2284278).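 Note: cell-surface ICAM-1 protein level quantified by ELISA.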 The note with it: primary human bronchial epithelial cells. Put shortly:
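ICAM-1 quantified by ELISA and fitted against DMSO baseline, 24 h post-dosing in BE3C cultures of primary human lung bronchial epithelial cells. Cytotoxicity checked in parallel cultures by total protein SRB staining.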

Read-out in experiment [2]: Interferon-inducible T-cell alpha chemoattractant (ITAC), CXCL11 (gene 6373)
As to the kind of experiment: BSK_BE3C_ITAC: BioMAP Diversity Plus: BE3C Assay for Interferon-inducible T-cell alpha chemoattractant (ITAC) Biomarker Activity (AID 2284279). Conditions: primary human bronchial epithelial cells. Put shortly:
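ELISA for I-TAC in primary human bronchial epithelial cultures 24 h post-treatment, fitted relative to DMSO baseline in positive direction. Cytotoxicity checked in parallel cultures by sulforhodamine B protein staining.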

Read-out in experiment [3]: Interleukin-8 (IL8), CXCL8 (gene 3576)
As to the kind of experiment: BSK_BE3C_IL8: BioMAP Diversity Plus: BE3C Assay for Interleukin-8 (IL8) Biomarker Activity (AID 2284280). The note with it: primary human bronchial epithelial cells. In short, it runs like this:
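Primary human bronchial epithelial cells (BE3C system) were exposed to test chemical for 24 h, and IL-8 levels were then measured by ELISA. Activity was fitted in the positive (gain-of-signal) direction against a DMSO negative-control baseline.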

Read-out in experiment [4]: Epidermal growth factor receptor (EGFR), EGFR (gene 1956)
As to the kind of experiment: BSK_BE3C_EGFR: BioMAP Diversity Plus: BE3C Assay for Epidermal growth factor receptor (EGFR) Biomarker Activity (AID 2284281). The note with it: primary human bronchial epithelial cells. In short, it runs like this:
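Human primary bronchial epithelial cells were exposed to compound for 24 h, and cell-surface EGFR was then quantified by ELISA. Activity was fitted in the positive direction against the DMSO vehicle baseline.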

Read-out in experiment [5]: KRT18 (gene 3875)
As to the kind of experiment: BSK_BE3C_Keratin818: BioMAP Diversity Plus: BE3C Assay for Keratin 818 Biomarker Activity (AID 2284282). The note with it: primary human bronchial epithelial cells. Put shortly: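 ELISA readout of Keratin 8/18 in human primary bronchial epithelial cultures after 24 h chemical exposure, DMSO baseline. Parallel SRB staining (0.1%, TCA-fixed, 560 nm) served as cytotoxicity check.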

Read-out in experiment [6]: Matrix Metallopeptidase 9 (MMP9), MMP9 (gene 4318)
As to the kind of experiment: BSK_BE3C_MMP9: BioMAP Diversity Plus: BE3C Assay for Matrix Metallopeptidase 9 (MMP9) Biomarker Activity (AID 2284283). Conditions: primary human bronchial epithelial cells. Put shortly: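 ELISA read-out of MMP-9 after 24 h compound exposure of human lung bronchial epithelial primary cells (BE3C). Fit in gain direction vs DMSO negative control; total protein by SRB in parallel cultures flagged overt cytotoxicity.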

Read-out in experiment [7]: Plasminogen activator inhibitor-1 (PAI1), SERPINE1 (gene 5054)
As to the kind of experiment: BSK_CASM3C_PAI1: BioMAP Diversity Plus: CASM3C Assay for Plasminogen activator inhibitor-1 (PAI1) Biomarker Activity (AID 2284284).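 Note: PAI-1 protein level measured by ELISA 24 h after dosing.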 Conditions: primary human coronary artery smooth muscle cells.

Read-out in experiment [8]: Monocyte Chemoattractant Protein-1 (MCP1), CCL2 (gene 6347)
As to the kind of experiment: BSK_hDFCGF_MCP1: BioMAP Diversity Plus: hDFCGF Assay for Monocyte Chemoattractant Protein-1 (MCP1) Biomarker Activity (AID 2284285). The note with it: primary human foreskin fibroblasts. In short, it runs like this: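 MCP-1 ELISA readout was taken 24 hours after dosing primary human dermal fibroblasts in the hDFCGF system, with DMSO as baseline. Parallel sulforhodamine B staining of total protein tracked overt cytotoxicity.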

Read-out in experiment [9]: Intercellular Adhesion Molecule 1 (ICAM1), ICAM1 (gene 3383)
As to the kind of experiment: BSK_hDFCGF_ICAM1: BioMAP Diversity Plus: hDFCGF Assay for Intercellular Adhesion Molecule 1 (ICAM1) Biomarker Activity (AID 2284287). Conditions: primary human foreskin fibroblasts. In short, it runs like this:
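ICAM-1 ELISA readout 24 h after dosing, DMSO as baseline, in human dermal foreskin fibroblast cultures. Cytotoxicity checked in parallel wells by SRB staining (0.1% SRB, 10% TCA fixation, 560 nm).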

Read-out in experiment [10]: TIMP metallopeptidase inhibitor 2 (TIMP2), TIMP2 (gene 7077)
As to the kind of experiment: BSK_hDFCGF_TIMP2: BioMAP Diversity Plus: hDFCGF Assay for TIMP metallopeptidase inhibitor 2 (TIMP2) Biomarker Activity (AID 2284289). Conditions: primary human foreskin fibroblasts. In short, it runs like this: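 Primary human foreskin fibroblasts in the hDFCGF system, dosed for 24 h; TIMP-2 level measured by ELISA, fitted in the positive direction against DMSO; cytotoxicity checked in parallel by sulforhodamine B total protein staining.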

Read-out in experiment [11]: Thrombomodulin, THBD (gene 7056)
As to the kind of experiment: BSK_LPS_Thrombomodulin: BioMAP Diversity Plus: LPS Assay for Thrombomodulin Biomarker Activity (AID 2284296). The note with it: primary human HUVEC with PBMC. In short, it runs like this: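 Thrombomodulin on the surface of LPS-activated endothelial/PBMC co-cultures was quantified by ELISA at 24 hours post-dosing, with DMSO as baseline. Parallel SRB total-protein staining flagged overt cytotoxicity.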

The structures appear in SMILES notation. More than one record can exist for a structure, and the calls need not agree. Calls of active or inactive are those of the source. Rule for the calls: active = hit-call score of the fitted dose curve at least 0.9, where 1 is the maximum; inactive = score below 0.9.

On to `Oc1ccccc1Cc1ccccc1O`, for which the result in experiment [1], in [2], in experiment [3], in [4], in [5] and in experiment [6] was inactive. The result in experiment [7], in experiment [8], in experiment [9], in experiment [10] and in experiment [11] was inactive. For the same molecule, in experiment [6], the AC50 (in general, the concentration giving half of the maximal activity seen) is 20 µM (active).
As for `CCCCCCCCCCCC(=O)N(C)CC(=O)O`, the outcome in experiment [1], in experiment [2], in experiment [3], in experiment [4], in experiment [5] and in [6] was inactive. For the same molecule, the result in experiment [7], in [8], in [9], in experiment [10] and in experiment [11] was inactive. In addition, in experiment [8], the AC50 is 5.84 µM (active).
For `CCCC(C)C(=O)OCC` (configuration not stated), the result in experiment [1], in [2], in experiment [3], in experiment [4], in [5] and in experiment [6] was inactive. The result in experiment [7], in [8], in [9], in experiment [10] and in [11] was inactive.
For `Nc1nc(N)nc(-c2ccccc2)n1`, the outcome in [1], in [2], in experiment [3], in experiment [4], in experiment [5] and in experiment [6] was inactive. Moreover, the outcome in experiment [7], in [8], in experiment [9], in experiment [10] and in experiment [11] was inactive.
For the molecule `CC(CCC(=O)O)(c1ccc(O)cc1)c1ccc(O)cc1`, the outcome in experiment [1], in experiment [2], in experiment [3], in experiment [4], in experiment [5] and in experiment [6] was inactive. Further, the outcome in experiment [7], in [8], in experiment [9], in experiment [10] and in experiment [11] was inactive.

The values above are taken from PubChem BioAssay (EPA / NIEHS).
